CDC25B CDK2 inh: primary biochemical HTRF screen for blockers of M-phase inducer phosphatase 2 binding to CDK2/cyclin A. P30305+P24941. HTRF CDC25B-CDK2/CyclinA binding, anti-His/anti-Flag; hits give high values. z-score (no concentration beside the values). hit rate 0.72% among 94,000. AID 1259370, 2018; in the data active = z-score above about 3.2
TAR Tat displ: TAR RNA-Tat peptide displacers, HIV-1, primary screen, biochemical, FRET, FAM/TAMRA-labeled Tat. HIV-1 TAR RNA, Tat peptide displacement FRET; hits give high values. z-score (no concentration beside the values). hit rate 0.6% among 100,000. AID 1259389, 2018; active = z-score of 3 or more in at least 2 runs
Starred values were filed as active, the others as inactive; / = not tested or not shown. Hits are enriched below; roughly 0.93% of the tested compounds scored in any of these assays.

SMILES	CDC25B CDK2 inh	TAR Tat displ
CCN1C(=O)c2cccc3c(S(=O)(=O)NC(Cc4ccccc4)C(=O)O)ccc1c23 (configuration not stated)	-0.79	1.1
COc1ccc(C2=C(C)C(=NC3CC3)NS2(=O)=O)cc1	-0.01	1.8
CC(C)C(=O)N(c1cc2sc(=O)oc2c2ccccc12)S(=O)(=O)c1cccs1	7*	0.5
COC(=O)c1cscc1OC(=O)c1ccc(C(F)(F)F)cc1	17*	/
O=C(Nc1sc2c(c1C(=O)NCc1ccco1)CCCC2)c1csnn1	0.49	0.46
CC(C)C(=O)Nc1c(C(=O)c2ccccc2)oc2ccccc12	-1.2	-0.86
CC1CC(=O)N(CC(=O)NC2CCCC2)c2ccccc2S1(=O)=O (configuration not stated)	-0.96	0.03
O=C1c2ccccc2-c2onc3c(N4CCN(C(=O)c5ccco5)CC4)cc(NCc4ccco4)c1c23	1.6	15*
O=C1c2ccccc2C(Nc2ccccc2Br)N1c1ccccn1 (configuration not stated)	0.67	0.77
CC1=C(C(=O)OCC2CCCO2)C(c2ccccc2C)C2=C(CC(C)(C)CC2=O)N1 (configuration not stated)	-5.5	5*
Cc1ccnc(Nc2nc(-c3ccc(O)c(O)c3)cs2)c1	-1.2	10*
CCc1nnc(SCC(=O)N(C)c2ccccc2)c2cc3occc3n12	/	1.2
CCOC(=O)C1CCN(c2cc(NCc3ccco3)c3c4c(onc24)-c2ccccc2C3=O)CC1	15*	-4
CCN(CC)c1nc(-c2ccc(OC)cc2)nc2ccccc12	/	0.64
CCCCCOC(=O)C1=C(C)Nc2nnnn2C1c1ccc(F)cc1 (configuration not stated)	-1.4	-0.32
CCCCC(=O)Nc1cc(=O)n(C)c(=O)n1C	/	1.4
CCN(CC)CCNc1cc(N2CCCC2)c2noc3c2c1C(=O)c1ccccc1-3	-0.38	-1
COc1cc(C2Nc3cccc4cccc(c34)N2)ccc1O	0.77	7.3*
CN1CCC=C(C(=O)N/N=C/c2cccnc2)C1	1.4	/
O=C1CCSc2ccc(S(=O)(=O)N3CCCN(Cc4ccc(F)cc4)C3)cc2N1	/	0.97
O=C(OCc1cc(=O)n2c3c(sc2n1)CCCC3)c1ccco1	/	0.22
CCN(CC)S(=O)(=O)N1CCC(C(=O)N2CCN(Cc3noc4ccccc34)CC2)CC1	/	0.93
O=C(c1ccco1)N1CCN(S(=O)(=O)c2ccc(F)cc2)CC1	/	17*
CC(=O)Nc1c2n(c3ccc(F)cc13)CC(C)(C(=O)NC1CCCCC1)N(C(C)C)C2=O (configuration not stated)	/	18*
CCOc1cc(C2CC(=O)N3CN(c4ccc(C)c(C)c4)CSC3=C2C#N)ccc1O (configuration not stated)	1.9	2.2
SMILES	CDC25B CDK2 inh	TAR Tat displ
Cc1ccc(CNc2ccc3c(c2)nc(C)n3C)cc1	-1.8	1.1
O=C(Nc1nnc(SCc2ccc(F)cc2)s1)Nc1ccc(Cl)cc1Cl	-2.7	/
Cc1ccc(S(=O)(=O)Nc2ccc3c(c2)ncn3-c2ccccc2)cc1	-0.26	/
CCOCCCNc1ncnc2sc(C)c(C)c12	-1.2	1.9
O=C1c2ccccc2-c2onc3c(N4CCOCC4)cc(NC4CCCCC4)c1c23	-0.89	0.24
CC1CCN(c2cc(NCCCC(=O)O)c3c4c(onc24)-c2ccccc2C3=O)CC1	1.2	-4.3
O=C(NCCO)Nc1ccc2snnc2c1	11*	1.8
CCOc1cc(C2CC(=O)N3CN(Cc4ccco4)CSC3=C2C#N)ccc1O (configuration not stated)	2.1	1.7
COC(=O)C1=C(C)N=c2s/c(=C3\C(=O)N(C)c4ccccc43)c(=O)n2C1c1cccs1 (configuration not stated)	-7.5	/
O=S(=O)(c1ccc2[nH]c3c(c2c1)CCCCC3)N1CCCCC1	/	3.4*
N#CC1=C2SCN(c3ccc(F)cc3)CN2C(=O)CC1c1cccc(Br)c1 (configuration not stated)	3.3*	-1.8
O=C(c1cc2ccc3cccnc3c2[nH]1)N1CCN(c2ccccn2)CC1	/	1
O=C(c1cccs1)N1CCN(CCN2C(=O)c3cccc4cccc(c34)C2=O)CC1	12*	1.1
CC1CC(C)CN(C(=O)CCS(=O)(=O)c2ccc3c(c2)n(C)c(=O)c(=O)n3C)C1 (configuration not stated)	-2.4	2.6
O=C(O)CCCNc1cc(N2CCCC2)c2noc3c2c1C(=O)c1ccccc1-3	1.3	1.5
O=C(Nc1ccc(O)cc1)c1cccc(-n2cnnc2)n1	/	12*
O=C1CC(=O)Nc2cc(S(=O)(=O)Nc3ccc4c(c3)OCO4)ccc2N1	/	18*
N#CC1=C2SCN(c3ccc(Br)cc3)CN2C(=O)CC1c1ccccc1 (configuration not stated)	6*	-5
Cc1ccc(N2CSC3=C(C#N)C(c4cccc(F)c4)CC(=O)N3C2)cc1 (configuration not stated)	4.7*	-1.2
N#Cc1c(-c2cccnc2)cc(-c2ccc(F)cc2)nc1N	-2.4	0.76
Oc1ccc(CN2CCN(c3ccccc3)CC2)c2cccnc12	/	2.1
Cc1cc(C)cc(NC(=O)NCc2c(-n3cccc3)sc3c2CCCC3)c1	-0.2	0.31
CCN(CC)c1ccc(Nc2nc(-c3sc(N)nc3C)cs2)cc1	0.23	5.7*
CCCC(NS(=O)(=O)c1cc(F)ccc1CN1C(=O)c2cccnc2C1=O)c1cccs1 (configuration not stated)	/	2
CN1CCc2c(sc3c2C(=O)NC(c2ccc(O)c(O)c2)N3)C1 (configuration not stated)	-0.12	13*
SMILES	CDC25B CDK2 inh	TAR Tat displ
COc1ccc(-c2cc(C(=O)OC(C)C)c3cc(Br)ccc3n2)cc1	15*	/
CCOc1cc(C2CC(=O)N3CN(c4ccc(F)cc4)CSC3=C2C#N)ccc1O (configuration not stated)	1.4	30*
CCOc1cc(C2CC(=O)N3CN(c4ccccc4)CSC3=C2C#N)cc(Br)c1O (configuration not stated)	8.8*	31*
COc1ccc(NC(=O)C2=Cc3cc(Cl)cc(OC)c3OC=C2)cc1	-1.3	0.31
O=C1c2cccnc2C(=O)N1CCc1ccc(S(=O)(=O)NCc2ccccc2Cl)cc1	/	-1.1
COc1ccc(Cc2nnc3sc(-c4ccncc4)nn23)cc1	-0.43	0.74
O=C(CCc1nnc2ccc(NCc3ccc4c(c3)OCO4)nn12)Nc1ccccn1	/	0.65
O=C1NC(=O)/C(=C/c2ccc(-c3ccc(F)cc3O)o2)S1	0.33	/
CC1CCCCN1C(=O)CSc1nc(-c2ccco2)nc2cc(=O)[nH]n12 (configuration not stated)	/	1.2
O=c1c(O)c(-c2ccccc2O)oc2cc(O)cc(O)c12	/	2.5
CCN(CC)c1nn2c(=O)c(C(=O)NCc3cc(Br)ccc3OC)cnc2s1	/	1.3
O=C(C1c2ccccc2Oc2ccccc21)N1CCc2ccccc21	0.34	/
CCCS(=O)(=O)N1CCCc2ccc(NS(=O)(=O)c3ccc(OC)cc3OC)cc21	/	6*
Cc1nc(N=Nc2ccc(C(=O)O)cc2)c(COP(=O)(O)O)c(C=O)c1O	-2.5	/
CCOc1cc(CNc2ccc3[nH]c(=O)[nH]c3c2)cc(Cl)c1OCC	7.7*	-2.6
O=C(NCCCN1CCCC1=O)C1CCC(Cn2c(=S)[nH]c3ccccc3c2=O)CC1 (configuration not stated)	-0.55	/
Cc1cccc(N(C)S(=O)(=O)c2ccc3[nH]c4c(c3c2)CCCC4)c1	/	-0.48
COC(=O)c1ccc2c(=O)[nH]c3c(C(=O)N4CCCCC4)sc(=S)n3c2c1	/	1.5
Cc1cc(=O)c2c(O)c(O)ccc2o1	-2.2	/
CC1(C)N=C(N)N=C(N)N1c1c(Cl)cccc1Cl	7.9*	/
CCCCCCCNC(=O)c1c(O)c2c([nH]c1=O)CCCC2	/	-0.44
CC(=O)OC[C@H]1O[C@@H](OCc2ccccc2)[C@H](OC(C)=O)[C@@H](OC(C)=O)[C@@H]1OC(C)=O	-0.63	/
CC(C)(C)c1nnc2sc(C3COc4ccccc4O3)nn12 (configuration not stated)	-1.1	-0.7
Cc1cccc(C2C(C#N)=C3N=C(N)c4ccccc4N3C3=C2C(=O)CCC3)c1 (configuration not stated)	-1.6	1

High-throughput results from PubChem.
